# Measured values reported in PubChem BioAssay (EPA / NIEHS).
# Where “and” joins values, the source holds several entries; their conditions need not be identical. Equal entries are not always repeated. Records with an inconclusive call do not appear. A structure can be active in one record and inactive in another. Calls of active or inactive are those of the source. How the source made its calls, unless noted: active means hit-call score of the fitted dose curve at least 0.9, where 1 is the maximum; inactive means score below 0.9.
# Assays:
# [1] = read-out: Intercellular Adhesion Molecule 1 (ICAM1), ICAM1 (gene 3383); assay: BSK_3C_ICAM1: BioMAP Diversity Plus: 3C Assay for Intercellular Adhesion Molecule 1 (ICAM1) Biomarker Activity (AID 2283003); conditions: primary human endothelial cells (HUVEC); actives raise or lower the signal
# Outline: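 Primary human umbilical vein endothelial cells in the BioMAP 3C system were exposed to chemicals for 24 h, then ICAM-1 was quantified by ELISA. Activity was fitted bidirectionally against the DMSO negative control baseline.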
# [2] = molecular target: human Retinoic Acid Receptor beta (RARb), RARB (gene 5915) (UniProt P10826); assay: ATG_RARb_TRANS: Attagene TRANS-FACTORIAL HepG2 Assay for human Retinoic Acid Receptor beta (AID 2283004; active means hit-call score of the fitted dose curve at least 0.9, where 1 is the maximum)
# human Retinoic Acid Receptor beta (RARb), RARB (gene 5915), sequence (P10826 whole entry, looked up, the tested form may be a part): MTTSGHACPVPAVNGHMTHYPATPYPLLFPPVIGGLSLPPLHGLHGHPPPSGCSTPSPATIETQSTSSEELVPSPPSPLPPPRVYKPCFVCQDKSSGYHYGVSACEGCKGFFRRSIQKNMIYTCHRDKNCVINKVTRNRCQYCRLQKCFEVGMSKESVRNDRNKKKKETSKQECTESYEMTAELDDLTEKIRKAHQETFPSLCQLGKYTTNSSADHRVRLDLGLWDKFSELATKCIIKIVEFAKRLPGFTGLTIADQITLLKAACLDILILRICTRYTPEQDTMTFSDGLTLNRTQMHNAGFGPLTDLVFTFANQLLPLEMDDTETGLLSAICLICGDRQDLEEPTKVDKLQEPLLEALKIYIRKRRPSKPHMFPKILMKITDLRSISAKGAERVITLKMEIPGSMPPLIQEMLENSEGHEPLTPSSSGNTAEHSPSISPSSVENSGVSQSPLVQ
# Outline: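 HepG2 cells transiently transfected with multiplexed GAL4-UAS reporter units expressing chimeric NR–Gal4 fusions; 24 h compound exposure. Reporter mRNA quantified by RT-PCR, 6-FAM labelling, HpaI digestion and capillary electrophoresis; gain-of-signal fitted against DMSO baseline.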
# [3] = BSK_3C_Proliferation: Cell Proliferation Assessment in the BioMAP Diversity Plus: 3C Assay (AID 2283006); conditions: primary human endothelial cells (HUVEC);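 on AC50: potency may reflect either rise or fall in cell number versus DMSO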
# Outline: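 Human umbilical vein endothelial cells were grown sub-confluent and exposed to chemical for 48 h, then fixed with 10% TCA and stained with 0.1% sulforhodamine B; absorbance at 560 nm gave relative cell number, fitted bidirectionally against DMSO baseline.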
# [4] = molecular target: Peroxisome proliferator-activated receptor gamma (Homo sapiens) (UniProt P37231); assay: ATG_PPARg_TRANS: Attagene TRANS-FACTORIAL HepG2 Assay for human Peroxisome Proliferator-activated Receptor-gamma (PPARg) (AID 2283007; active means hit-call score of the fitted dose curve at least 0.9, where 1 is the maximum)
# Peroxisome proliferator-activated receptor gamma (Homo sapiens), sequence (P37231 whole entry, looked up, the tested form may be a part): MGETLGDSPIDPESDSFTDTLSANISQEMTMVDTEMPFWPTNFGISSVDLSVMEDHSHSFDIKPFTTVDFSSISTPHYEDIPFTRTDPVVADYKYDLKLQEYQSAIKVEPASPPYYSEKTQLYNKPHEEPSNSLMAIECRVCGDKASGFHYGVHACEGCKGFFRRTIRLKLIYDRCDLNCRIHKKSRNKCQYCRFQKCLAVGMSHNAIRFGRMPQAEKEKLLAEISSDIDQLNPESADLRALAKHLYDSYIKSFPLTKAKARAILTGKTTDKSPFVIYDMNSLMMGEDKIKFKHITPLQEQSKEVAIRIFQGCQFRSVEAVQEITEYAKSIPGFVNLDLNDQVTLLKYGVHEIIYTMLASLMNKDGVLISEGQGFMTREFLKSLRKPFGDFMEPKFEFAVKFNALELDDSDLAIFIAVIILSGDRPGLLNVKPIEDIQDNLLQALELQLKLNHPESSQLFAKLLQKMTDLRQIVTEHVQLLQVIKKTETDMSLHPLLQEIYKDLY
# Outline: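 Transient transfection of HepG2 with GAL4-UAS-driven reporter units; chemical dosing 24 h; total RNA → oligo(dT) RT → PCR with reporter primers → 6-FAM primer extension → HpaI digest 2 h 37 C → capillary electrophoresis. Positive direction vs DMSO.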
# [5] = molecular target: human Retinoic Acid Receptor gamma (RARg), RARG (gene 5916) (UniProt P13631); assay: ATG_RARg_TRANS: Attagene TRANS-FACTORIAL HepG2 Assay for human Retinoic Acid Receptor gamma (RARg) (AID 2283009; active means hit-call score of the fitted dose curve at least 0.9, where 1 is the maximum)
# human Retinoic Acid Receptor gamma (RARg), RARG (gene 5916), sequence (P13631 whole entry, looked up, the tested form may be a part): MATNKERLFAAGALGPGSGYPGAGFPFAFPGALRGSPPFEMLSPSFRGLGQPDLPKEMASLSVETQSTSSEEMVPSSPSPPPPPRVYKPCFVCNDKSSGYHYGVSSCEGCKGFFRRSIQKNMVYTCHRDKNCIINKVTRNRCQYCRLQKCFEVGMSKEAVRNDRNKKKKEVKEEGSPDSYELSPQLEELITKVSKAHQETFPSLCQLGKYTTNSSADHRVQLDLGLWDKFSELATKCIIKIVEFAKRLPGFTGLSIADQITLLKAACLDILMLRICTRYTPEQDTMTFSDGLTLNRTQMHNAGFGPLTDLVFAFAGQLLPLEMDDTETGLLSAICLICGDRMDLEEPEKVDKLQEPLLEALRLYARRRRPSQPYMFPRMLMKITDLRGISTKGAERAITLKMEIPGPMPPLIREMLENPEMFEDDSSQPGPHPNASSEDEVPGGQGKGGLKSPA
# Outline: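 HepG2 cells transiently transfected with multiplexed reporter units expressing chimeric RARg-GAL4 and GAL4-UAS-driven reporters; 24 h compound exposure. Reporter mRNA quantified by RT-PCR with fluorescent labelling and capillary electrophoresis; gain-of-signal fitted relative to DMSO baseline.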
# [6] = molecular target: human RAR-related Orphan Receptor beta (RORb), RORB (gene 6096) (UniProt Q92753); assay: ATG_RORb_TRANS: Attagene TRANS-FACTORIAL HepG2 Assay for human RAR-related Orphan Receptor beta (RORb) (AID 2283010; active means hit-call score of the fitted dose curve at least 0.9, where 1 is the maximum)
# human RAR-related Orphan Receptor beta (RORb), RORB (gene 6096), sequence (Q92753 whole entry, looked up, the tested form may be a part): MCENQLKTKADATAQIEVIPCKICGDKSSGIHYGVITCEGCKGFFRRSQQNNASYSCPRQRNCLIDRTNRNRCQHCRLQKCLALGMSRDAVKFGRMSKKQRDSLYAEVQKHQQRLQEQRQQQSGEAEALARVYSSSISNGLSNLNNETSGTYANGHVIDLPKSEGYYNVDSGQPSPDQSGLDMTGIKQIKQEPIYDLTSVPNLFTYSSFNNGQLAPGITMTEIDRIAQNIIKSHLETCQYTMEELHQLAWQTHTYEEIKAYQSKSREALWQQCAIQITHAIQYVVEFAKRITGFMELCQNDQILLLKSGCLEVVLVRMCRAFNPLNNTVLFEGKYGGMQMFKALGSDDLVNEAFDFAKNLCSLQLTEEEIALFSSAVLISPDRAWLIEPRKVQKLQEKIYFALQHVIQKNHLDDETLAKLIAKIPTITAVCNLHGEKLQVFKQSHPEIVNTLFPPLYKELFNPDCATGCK
# Outline: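 HepG2 cells were transiently transfected with multiplexed GAL4-UAS reporter units expressing chimeric nuclear receptor–GAL4 proteins, then dosed for 24 h. Reporter mRNA was quantified by RT-PCR with fluorescent labelling and capillary electrophoresis; gain of signal was fitted relative to DMSO.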
# [7] = molecular target: human RAR-related Orphan Receptor gamma (RORg), RORC (gene 6097) (UniProt P51449); assay: ATG_RORg_TRANS: Attagene TRANS-FACTORIAL HepG2 Assay for human RAR-related Orphan Receptor gamma (RORg) (AID 2283011; active means hit-call score of the fitted dose curve at least 0.9, where 1 is the maximum)
# human RAR-related Orphan Receptor gamma (RORg), RORC (gene 6097), sequence (P51449 whole entry, looked up, the tested form may be a part): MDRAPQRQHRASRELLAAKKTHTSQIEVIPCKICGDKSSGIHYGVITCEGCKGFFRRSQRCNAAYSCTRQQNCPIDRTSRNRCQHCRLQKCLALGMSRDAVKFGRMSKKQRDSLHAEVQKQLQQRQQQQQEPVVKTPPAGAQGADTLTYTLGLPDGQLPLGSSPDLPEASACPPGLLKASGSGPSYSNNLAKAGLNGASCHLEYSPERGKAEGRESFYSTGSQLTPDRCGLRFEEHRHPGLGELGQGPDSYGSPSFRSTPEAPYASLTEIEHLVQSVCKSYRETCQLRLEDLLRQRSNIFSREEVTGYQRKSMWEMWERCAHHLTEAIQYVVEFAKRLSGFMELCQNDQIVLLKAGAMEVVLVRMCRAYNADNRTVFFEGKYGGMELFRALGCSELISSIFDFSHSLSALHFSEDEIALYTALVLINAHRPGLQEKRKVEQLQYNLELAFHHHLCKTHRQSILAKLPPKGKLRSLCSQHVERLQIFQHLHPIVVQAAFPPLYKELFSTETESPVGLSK
# Outline: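 Readout: reporter transcript induction (RT-PCR, fluorescent primer extension, capillary electrophoresis) after 24 h compound exposure of transiently transfected HepG2 cells carrying a RORg-Gal4 chimera and GAL4-UAS reporters; DMSO served as baseline, with increasing signal fitted.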
# [8] = molecular target: human Retinoid X Receptor beta (RXRb), RXRB (gene 6257) (UniProt P28702); assay: ATG_RXRb_TRANS: Attagene TRANS-FACTORIAL HepG2 Assay for human Retinoid X Receptor beta (RXRb) (AID 2283013; active means hit-call score of the fitted dose curve at least 0.9, where 1 is the maximum)
# human Retinoid X Receptor beta (RXRb), RXRB (gene 6257), sequence (P28702 whole entry, looked up, the tested form may be a part): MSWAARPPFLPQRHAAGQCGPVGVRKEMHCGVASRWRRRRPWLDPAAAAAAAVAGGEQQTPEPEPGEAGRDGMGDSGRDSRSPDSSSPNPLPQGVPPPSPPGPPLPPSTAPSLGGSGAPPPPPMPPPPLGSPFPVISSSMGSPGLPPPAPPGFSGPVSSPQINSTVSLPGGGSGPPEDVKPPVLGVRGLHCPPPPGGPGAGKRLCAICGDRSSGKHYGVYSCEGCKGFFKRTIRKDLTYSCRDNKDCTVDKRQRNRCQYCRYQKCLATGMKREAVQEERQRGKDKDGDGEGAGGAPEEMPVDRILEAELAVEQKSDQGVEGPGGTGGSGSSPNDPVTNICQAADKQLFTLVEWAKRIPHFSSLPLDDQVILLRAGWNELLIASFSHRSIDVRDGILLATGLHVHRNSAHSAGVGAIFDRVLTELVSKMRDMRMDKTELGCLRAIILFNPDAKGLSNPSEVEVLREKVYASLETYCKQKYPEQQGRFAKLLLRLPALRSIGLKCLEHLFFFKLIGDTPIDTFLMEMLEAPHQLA
# Outline: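 HepG2 cells transiently transfected with multiplexed reporter units driven by GAL4-UAS and exogenous chimeric NR-Gal4 proteins; treated 24 h. Reporter mRNA measured by RT-PCR, 6-FAM labelling and capillary electrophoresis; gain-of-signal fitted versus DMSO baseline.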
# [9] = read-out: E-selectin (Homo sapiens) (UniProt P16581); assay: BSK_3C_Eselectin: BioMAP Diversity Plus: 3C Assay for Eselectin Biomarker Activity (AID 2283015); conditions: primary human endothelial cells (HUVEC); actives raise or lower the signal;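 on outcome: cell surface E-selectin protein quantified by ELISA 24 h after dosing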
# Outline: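 Primary human umbilical vein endothelial cells (3C system) were dosed with chemical and cell-surface E-selectin measured by ELISA 24 h later. Bidirectional curve fitting used DMSO as negative control and baseline.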
# [10] = read-out: Interleukin-1 alpha (IL1a), IL1A (gene 3552); assay: BSK_BE3C_IL1a: BioMAP Diversity Plus: BE3C Assay for Interleukin-1 alpha (IL1a) Biomarker Activity (AID 2283016); conditions: primary human bronchial epithelial cells; actives raise or lower the signal
# Outline: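 Human primary bronchial epithelial cells (BE3C system) were dosed with compound and IL-1a measured by ELISA 24 h later. Activity was fitted bidirectionally against DMSO baseline; cytotoxicity was tracked in parallel cultures by SRB total-protein staining.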
# [11] = read-out: Monocyte Chemoattractant Protein-1 (MCP1), CCL2 (gene 6347); assay: BSK_3C_MCP1: BioMAP Diversity Plus: 3C Assay for Monocyte Chemoattractant Protein-1 (MCP1) Biomarker Activity (AID 2283017); conditions: primary human endothelial cells (HUVEC); actives raise or lower the signal
# Outline: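 Primary human umbilical vein endothelial cells (3C system) were exposed to test chemical for 24 h, after which MCP-1 was quantified by ELISA. Activity was fitted bidirectionally against DMSO as negative control and baseline.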
# [12] = read-out: Monocyte Chemoattractant Protein-1 (MCP1), CCL2 (gene 6347); assay: BSK_4H_MCP1: BioMAP Diversity Plus: 4H Assay for Monocyte Chemoattractant Protein-1 (MCP1) Biomarker Activity (AID 2283018); conditions: primary human endothelial cells (HUVEC); actives raise or lower the signal
# Outline: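 Human umbilical vein endothelial cells (4H system) dosed with chemical; MCP-1 measured by ELISA 24 h after dosing. Bidirectional curve fitting against DMSO negative control as baseline; parallel SRB total-protein staining tracks overt cytotoxicity.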
# [13] = read-out: Human Leukocyte Antigen - DR isotype (HLADR), HLA-DRA (gene 3122); assay: BSK_3C_HLADR: BioMAP Diversity Plus: 3C Assay for Human Leukocyte Antigen - DR isotype (HLADR) Biomarker Activity (AID 2283019); conditions: primary human endothelial cells (HUVEC); actives raise or lower the signal;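 on outcome: ELISA of cell-surface HLA-DR on HUVEC 24 h after dosing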
# Outline: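 Primary human umbilical vein endothelial cells (3C system) were dosed with compound and cell-surface HLA-DR was quantified by ELISA at 24 h. Activity was fitted bidirectionally against DMSO as negative control and baseline.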
# [14] = read-out: Interleukin-8 (IL8), CXCL8 (gene 3576); assay: BSK_3C_IL8: BioMAP Diversity Plus: 3C Assay for Interleukin-8 (IL8) Biomarker Activity (AID 2283020); conditions: primary human endothelial cells (HUVEC); actives raise or lower the signal
# Outline: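 Primary human umbilical vein endothelial cells (3C system) were exposed to test chemical for 24 h, then IL-8 was quantified by ELISA. Responses were fitted bidirectionally against DMSO vehicle as baseline.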
# [15] = read-out: Monokine induced gamma interferon (MIG), CXCL9 (gene 4283); assay: BSK_3C_MIG: BioMAP Diversity Plus: 3C Assay for Monokine induced gamma interferon (MIG) Biomarker Activity (AID 2283021); conditions: primary human endothelial cells (HUVEC); actives raise or lower the signal
# Outline: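 Primary human umbilical vein endothelial cells in the 3C system were exposed to chemical for 24 h, after which MIG was quantified by ELISA. Activity was fitted bidirectionally against DMSO as negative control and baseline.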
# [16] = molecular target: Nuclear receptor subfamily 1 group I member 2 (Homo sapiens) (UniProt O75469); assay: ATG_PXR_TRANS: Attagene TRANS-FACTORIAL HepG2 Assay for human Pregnane X Receptor (PXR) (AID 2283008; active means hit-call score of the fitted dose curve at least 0.9, where 1 is the maximum)
# Nuclear receptor subfamily 1 group I member 2 (Homo sapiens), sequence (O75469 whole entry, looked up, the tested form may be a part): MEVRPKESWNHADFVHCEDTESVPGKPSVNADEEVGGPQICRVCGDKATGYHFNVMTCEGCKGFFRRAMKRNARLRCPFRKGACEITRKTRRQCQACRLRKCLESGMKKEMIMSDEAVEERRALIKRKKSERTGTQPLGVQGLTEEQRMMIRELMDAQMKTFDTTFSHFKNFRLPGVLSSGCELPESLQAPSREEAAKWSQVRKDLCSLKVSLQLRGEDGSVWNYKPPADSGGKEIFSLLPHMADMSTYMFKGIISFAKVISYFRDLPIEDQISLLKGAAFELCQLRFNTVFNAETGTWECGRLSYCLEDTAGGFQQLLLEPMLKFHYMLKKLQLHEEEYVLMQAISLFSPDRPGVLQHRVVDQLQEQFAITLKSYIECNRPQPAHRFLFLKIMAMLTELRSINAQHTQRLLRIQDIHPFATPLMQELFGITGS
# Outline: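 Fluorescence intensity of FAM-labelled, HpaI-digested reporter amplicons, separated by capillary electrophoresis, quantifies induction. HepG2 cells with PXR-Gal4 trans-reporter system were exposed 24 h; DMSO defines baseline.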
# [17] = molecular target: Retinoic acid receptor RXR-alpha (Homo sapiens) (UniProt P19793); assay: ATG_RXRa_TRANS: Attagene TRANS-FACTORIAL HepG2 Assay for human Retinoid X Receptor alpha (RXRa) (AID 2283012; active means hit-call score of the fitted dose curve at least 0.9, where 1 is the maximum)
# Retinoic acid receptor RXR-alpha (Homo sapiens), sequence (P19793 whole entry, looked up, the tested form may be a part): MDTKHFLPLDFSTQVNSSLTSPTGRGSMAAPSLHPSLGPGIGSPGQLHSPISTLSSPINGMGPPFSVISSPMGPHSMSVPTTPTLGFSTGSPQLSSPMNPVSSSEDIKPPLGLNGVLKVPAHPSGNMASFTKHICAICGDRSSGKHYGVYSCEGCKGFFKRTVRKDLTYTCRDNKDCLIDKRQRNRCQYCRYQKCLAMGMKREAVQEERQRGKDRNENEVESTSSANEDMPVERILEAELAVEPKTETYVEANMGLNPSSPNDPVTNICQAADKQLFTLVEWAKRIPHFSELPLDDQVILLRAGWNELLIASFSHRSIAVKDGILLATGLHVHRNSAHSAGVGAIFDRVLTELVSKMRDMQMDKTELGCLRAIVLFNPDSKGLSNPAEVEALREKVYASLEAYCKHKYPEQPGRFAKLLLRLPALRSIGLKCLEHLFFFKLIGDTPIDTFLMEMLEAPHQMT
# Outline: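 HepG2 cells transiently transfected with multiplexed GAL4-UAS reporter units and chimeric NR-GAL4 fusions, dosed 24 h. Reporter mRNA measured by RT-PCR, FAM labelling, HpaI digestion and capillary electrophoresis; gain-of-signal fitted relative to DMSO baseline.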
# [18] = molecular target: human Thyroid Receptor alpha (THRa1), THRA (gene 7067) (UniProt P10827); assay: ATG_THRa1_TRANS: Attagene TRANS-FACTORIAL HepG2 Assay for human Thyroid Receptor alpha (THRa1) (AID 2283014; active means hit-call score of the fitted dose curve at least 0.9, where 1 is the maximum)
# Outline: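 HepG2 cells transiently transfected with multiplexed GAL4-UAS reporter units for exogenous chimeric THRa1-Gal4; reporter mRNA measured 24 h after dosing by RT-PCR, 6-FAM labelling, HpaI digestion and capillary electrophoresis. Gain-of-signal fitted versus DMSO baseline.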
# [19] = molecular target: human Vitamin D Receptor (VDR), VDR (gene 7421) (UniProt P11473); assay: ATG_VDR_TRANS: Attagene TRANS-FACTORIAL HepG2 Assay for human Vitamin D Receptor (VDR) (AID 2283022; active means hit-call score of the fitted dose curve at least 0.9, where 1 is the maximum)
# human Vitamin D Receptor (VDR), VDR (gene 7421), sequence (P11473 whole entry, looked up, the tested form may be a part): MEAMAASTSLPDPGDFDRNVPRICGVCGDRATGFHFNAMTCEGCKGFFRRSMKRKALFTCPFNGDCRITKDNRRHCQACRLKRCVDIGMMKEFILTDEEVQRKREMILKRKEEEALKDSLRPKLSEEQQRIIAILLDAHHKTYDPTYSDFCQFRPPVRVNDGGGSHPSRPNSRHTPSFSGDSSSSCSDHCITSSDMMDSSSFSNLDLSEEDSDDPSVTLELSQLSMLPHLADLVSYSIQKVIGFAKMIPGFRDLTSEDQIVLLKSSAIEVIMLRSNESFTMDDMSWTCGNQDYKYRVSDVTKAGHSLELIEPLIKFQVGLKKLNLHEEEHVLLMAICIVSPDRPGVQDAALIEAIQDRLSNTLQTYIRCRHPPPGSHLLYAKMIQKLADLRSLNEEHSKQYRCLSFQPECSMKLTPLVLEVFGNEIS
# Outline: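 HepG2 cells were transiently transfected with multiple GAL4-UAS reporter units, so signal reflects exogenous chimeric receptor-Gal4 activity. After 24 h compound exposure, reporter mRNA was measured by RT-PCR, fluorescent labelling and capillary electrophoresis, fitted for gain of signal versus DMSO.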
# [20] = molecular target: Retinoic acid receptor alpha (Homo sapiens) (UniProt P10276); assay: ATG_RARa_TRANS: Attagene TRANS-FACTORIAL HepG2 Assay for human Retinoic Acid Receptor alpha (RARa) (AID 2283005; active means hit-call score of the fitted dose curve at least 0.9, where 1 is the maximum)
# Outline: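 HepG2 cells transiently transfected with multiple reporter units expressing chimeric RARα-GAL4 fusion, with GAL4-UAS-driven reporters. After 24 h compound exposure, reporter mRNA induction quantified by RT-PCR and capillary electrophoresis with fluorescent labeling; gain-of-signal fitted relative to DMSO control.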
# E-selectin (Homo sapiens), sequence (P16581 whole entry, looked up): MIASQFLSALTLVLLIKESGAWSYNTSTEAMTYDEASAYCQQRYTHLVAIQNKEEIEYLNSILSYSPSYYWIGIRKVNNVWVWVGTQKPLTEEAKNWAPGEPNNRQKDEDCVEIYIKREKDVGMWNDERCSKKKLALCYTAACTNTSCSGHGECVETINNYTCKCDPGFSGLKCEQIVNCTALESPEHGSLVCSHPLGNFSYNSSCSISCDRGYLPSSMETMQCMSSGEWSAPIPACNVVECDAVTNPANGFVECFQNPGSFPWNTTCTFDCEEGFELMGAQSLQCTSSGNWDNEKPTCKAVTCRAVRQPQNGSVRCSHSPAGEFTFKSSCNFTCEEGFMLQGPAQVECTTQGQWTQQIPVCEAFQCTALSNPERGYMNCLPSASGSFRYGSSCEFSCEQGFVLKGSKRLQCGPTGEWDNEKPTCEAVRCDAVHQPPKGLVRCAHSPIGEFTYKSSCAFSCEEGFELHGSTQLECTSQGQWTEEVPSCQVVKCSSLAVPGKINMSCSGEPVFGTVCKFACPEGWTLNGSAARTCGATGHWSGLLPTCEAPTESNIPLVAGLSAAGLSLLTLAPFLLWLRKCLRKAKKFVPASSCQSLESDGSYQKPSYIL
smiles,measurement,setting,value
O=C1NS(=O)(=O)c2ccccc21,outcome,[1],inactive
same,outcome,[2],inactive
same,outcome,[3],inactive
same,outcome,[4],inactive
same,outcome,[5],inactive
same,outcome,[7],inactive
same,outcome,[8],inactive
same,outcome,[9],inactive
same,outcome,[10],inactive
same,outcome,[11],inactive
same,outcome,[12],inactive
same,outcome,[13],inactive
same,outcome,[14],inactive
same,outcome,[15],inactive
Oc1ccc(Cc2ccccc2O)cc1,outcome,[1],inactive
same,AC50,[3],15.9 µM (active)
same,outcome,[3],inactive
same,outcome,[4],inactive
same,outcome,[16],inactive
same,outcome,[17],inactive
same,outcome,[18],inactive
same,outcome,[9],inactive
same,outcome,[10],inactive
same,outcome,[11],inactive
same,outcome,[12],inactive
same,outcome,[13],inactive
same,outcome,[14],inactive
same,outcome,[15],inactive
same,outcome,[19],inactive
Oc1c(Cl)cc(Cl)cc1Sc1cc(Cl)cc(Cl)c1O,AC50,[1],33.5 µM (active) and 34.8 µM (active)
same,AC50,[3],5.56 µM (active) and 4.63 µM (active)
same,AC50,[4],2.69 µM (active)
same,AC50,[16],1.9 µM (active)
same,outcome,[5],inactive
same,outcome,[6],inactive
same,outcome,[7],inactive
same,outcome,[17],inactive
same,outcome,[18],inactive
same,AC50,[9],31.1 µM (active) and 29.8 µM (active)
same,AC50,[10],7.68 µM (active) and 8.04 µM (active)
same,AC50,[11],36.2 µM (active) and 35.9 µM (active)
same,AC50,[12],9.13 µM (active) and 5.86 µM (active)
same,AC50,[13],15.5 µM (active) and 22.3 µM (active)
same,AC50,[14],36 µM (active) and 35.2 µM (active)
same,outcome,[19],inactive
O=C(c1ccccc1)c1ccccc1,outcome,[1],inactive
same,outcome,[2],inactive
same,outcome,[3],inactive
same,AC50,[16],100 µM (active)
same,outcome,[16],inactive
same,outcome,[5],inactive
same,outcome,[6],inactive
same,outcome,[7],inactive
same,outcome,[9],inactive
same,outcome,[10],inactive
same,outcome,[11],inactive
same,outcome,[12],inactive
same,outcome,[13],inactive
same,outcome,[14],inactive
same,outcome,[15],inactive
same,outcome,[19],inactive
Cc1cccc2c1ccc1ccccc12,outcome,[1],inactive
same,outcome,[2],inactive
same,outcome,[20],inactive
same,AC50,[3],20 µM (active)
same,outcome,[4],inactive
same,AC50,[16],11.2 µM (active)
same,outcome,[5],inactive
same,outcome,[6],inactive
same,outcome,[17],inactive
same,AC50,[8],22.6 µM (active)
same,outcome,[9],inactive
same,AC50,[10],5.56 µM (active)
same,outcome,[11],inactive
same,outcome,[12],inactive
same,AC50,[13],20 µM (active)
same,outcome,[14],inactive
same,outcome,[15],inactive
same,outcome,[19],inactive
CN(Cc1cnc2nc(N)nc(N)c2n1)c1ccc(C(=O)N[C@@H](CCC(=O)O)C(=O)O)cc1,outcome,[1],inactive
same,outcome,[2],inactive
same,outcome,[20],inactive
same,outcome,[3],inactive
same,outcome,[4],inactive
same,outcome,[5],inactive
same,outcome,[6],inactive
same,outcome,[7],inactive
same,outcome,[17],inactive
same,outcome,[8],inactive
same,outcome,[9],inactive
same,outcome,[10],inactive
same,outcome,[11],inactive
same,outcome,[12],inactive
same,outcome,[13],inactive
same,outcome,[14],inactive
same,outcome,[15],inactive
